# Test results: publication PMC7862700, “An all-to-all approach to the identification of sequence-specific readers for epigenetic DNA modifications on cytosine”
# Assays:
# Assay in all cases: DAPPL (digital affinity profiling via proximity ligation, sequencing); 10 mM Tris-HCl pH 7.5, 50 mM NaCl, 1 mM DTT, 4% glycerol, room temperature, 30 min; GST-TFs on glutathione beads, 16-mer random dsDNA library, 0.1% formaldehyde crosslink after washing; high values mean tight binding
# FLI1 = target: T1, FLI1 (Homo sapiens, UniProt Q01543 1-452); conditions: protein: recombinant; tags: N-terminal GST; dsDNA, one strand shown
# T1 sequence: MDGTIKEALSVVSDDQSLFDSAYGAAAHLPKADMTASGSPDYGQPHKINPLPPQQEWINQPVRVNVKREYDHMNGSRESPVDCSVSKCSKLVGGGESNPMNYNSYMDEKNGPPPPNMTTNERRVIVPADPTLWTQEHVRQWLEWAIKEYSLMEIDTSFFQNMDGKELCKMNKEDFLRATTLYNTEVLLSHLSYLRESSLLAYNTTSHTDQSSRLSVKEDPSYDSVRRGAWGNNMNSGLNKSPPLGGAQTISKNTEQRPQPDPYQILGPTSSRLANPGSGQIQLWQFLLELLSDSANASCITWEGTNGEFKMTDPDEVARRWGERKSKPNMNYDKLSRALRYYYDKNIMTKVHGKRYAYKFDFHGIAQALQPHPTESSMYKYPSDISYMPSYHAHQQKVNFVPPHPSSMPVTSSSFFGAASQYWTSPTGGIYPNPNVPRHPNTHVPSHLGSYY
# Outline: (§1)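 Human transcription factors carrying a GST fusion were produced in yeast, bound to glutathione beads, tagged with DNA barcodes and pooled together with a tag-only sample. Each pool was held with 200 nmole of a random double-stranded 16-mer DNA library in Tris/NaCl/DTT/glycerol buffer for 30 min at room temperature, then washed, crosslinked in 0.1% formaldehyde, proximity-ligated with BsaI/T4 ligase (1 h, 37 °C), PCR-amplified and sequenced on an Illumina NextSeq500. Binding signal is the read frequency of each hexamer for a given factor divided by its frequency in the tag-only sample.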
# ELK1 = target: T2, ELK1 (Homo sapiens, UniProt P19419 1-428); conditions: protein: recombinant; tags: N-terminal GST; dsDNA, one strand shown
# T2 sequence: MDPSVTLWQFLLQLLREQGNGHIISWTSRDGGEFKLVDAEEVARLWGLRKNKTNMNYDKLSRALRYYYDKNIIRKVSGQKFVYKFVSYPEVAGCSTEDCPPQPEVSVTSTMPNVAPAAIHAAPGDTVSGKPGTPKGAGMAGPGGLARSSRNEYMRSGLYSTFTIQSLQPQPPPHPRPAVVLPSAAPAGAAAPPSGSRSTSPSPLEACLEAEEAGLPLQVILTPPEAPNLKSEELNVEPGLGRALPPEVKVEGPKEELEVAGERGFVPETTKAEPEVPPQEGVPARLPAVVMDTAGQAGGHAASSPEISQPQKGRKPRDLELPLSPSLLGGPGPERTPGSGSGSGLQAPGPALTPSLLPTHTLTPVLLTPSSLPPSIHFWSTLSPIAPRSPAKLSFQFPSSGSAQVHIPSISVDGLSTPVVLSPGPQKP
# Outline: as §1
# GABPA = target: T3, GABPA (Homo sapiens, UniProt Q06546 1-454); conditions: protein: recombinant; tags: N-terminal GST; dsDNA, one strand shown
# T3 sequence: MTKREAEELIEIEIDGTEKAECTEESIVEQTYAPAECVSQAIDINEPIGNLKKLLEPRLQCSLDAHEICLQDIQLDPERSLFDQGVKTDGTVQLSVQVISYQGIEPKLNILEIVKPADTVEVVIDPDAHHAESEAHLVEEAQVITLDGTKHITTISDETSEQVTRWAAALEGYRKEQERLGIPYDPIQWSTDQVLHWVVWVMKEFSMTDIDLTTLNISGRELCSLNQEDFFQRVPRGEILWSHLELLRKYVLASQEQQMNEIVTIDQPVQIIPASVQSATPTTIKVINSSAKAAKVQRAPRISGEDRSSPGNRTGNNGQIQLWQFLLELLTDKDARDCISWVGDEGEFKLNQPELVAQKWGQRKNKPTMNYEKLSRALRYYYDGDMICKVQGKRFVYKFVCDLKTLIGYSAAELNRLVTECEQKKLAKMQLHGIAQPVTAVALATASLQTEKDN
# Outline: as §1
# ERG = target: T4, ERG (Homo sapiens, UniProt P11308 1-479); conditions: protein: recombinant; tags: N-terminal GST; dsDNA, one strand shown
# T4 sequence: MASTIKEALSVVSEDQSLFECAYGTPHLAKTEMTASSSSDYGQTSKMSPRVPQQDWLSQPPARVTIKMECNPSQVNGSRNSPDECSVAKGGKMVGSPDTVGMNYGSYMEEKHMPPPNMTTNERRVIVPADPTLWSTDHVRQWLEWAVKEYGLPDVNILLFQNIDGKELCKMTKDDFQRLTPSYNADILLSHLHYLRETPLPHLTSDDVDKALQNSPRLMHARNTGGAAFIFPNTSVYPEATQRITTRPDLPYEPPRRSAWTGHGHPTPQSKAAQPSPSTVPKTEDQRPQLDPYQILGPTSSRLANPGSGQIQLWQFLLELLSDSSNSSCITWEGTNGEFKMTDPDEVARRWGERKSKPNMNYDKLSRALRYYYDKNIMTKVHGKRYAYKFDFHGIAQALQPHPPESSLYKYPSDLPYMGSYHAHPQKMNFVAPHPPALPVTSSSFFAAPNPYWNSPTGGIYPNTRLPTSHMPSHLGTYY
# Outline: as §1
# ELF1 = ELF1 (Homo sapiens, UniProt P32519 1-619); conditions: protein: recombinant; tags: N-terminal GST; dsDNA, one strand shown
# Chain of ELF1 (P32519 whole entry): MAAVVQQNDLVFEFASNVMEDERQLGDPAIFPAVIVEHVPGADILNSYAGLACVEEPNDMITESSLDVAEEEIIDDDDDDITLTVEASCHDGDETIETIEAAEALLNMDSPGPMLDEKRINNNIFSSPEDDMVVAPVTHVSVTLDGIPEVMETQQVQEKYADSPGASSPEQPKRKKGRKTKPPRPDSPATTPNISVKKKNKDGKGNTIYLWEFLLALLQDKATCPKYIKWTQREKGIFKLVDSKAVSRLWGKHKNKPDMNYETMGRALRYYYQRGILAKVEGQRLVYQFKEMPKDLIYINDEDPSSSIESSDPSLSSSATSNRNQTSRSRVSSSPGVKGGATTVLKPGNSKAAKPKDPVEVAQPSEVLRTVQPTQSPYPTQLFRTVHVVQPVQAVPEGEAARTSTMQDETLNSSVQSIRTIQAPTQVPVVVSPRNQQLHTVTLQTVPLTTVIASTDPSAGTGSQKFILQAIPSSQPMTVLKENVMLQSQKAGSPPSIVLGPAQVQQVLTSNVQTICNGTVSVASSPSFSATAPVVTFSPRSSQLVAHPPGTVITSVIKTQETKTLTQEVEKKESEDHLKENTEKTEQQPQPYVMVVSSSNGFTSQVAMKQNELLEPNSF
# Outline: as §1
# EHF = target: T5, EHF (Homo sapiens, UniProt Q9NZC4 1-300); conditions: protein: recombinant; tags: N-terminal GST; dsDNA, one strand shown
# T5 sequence: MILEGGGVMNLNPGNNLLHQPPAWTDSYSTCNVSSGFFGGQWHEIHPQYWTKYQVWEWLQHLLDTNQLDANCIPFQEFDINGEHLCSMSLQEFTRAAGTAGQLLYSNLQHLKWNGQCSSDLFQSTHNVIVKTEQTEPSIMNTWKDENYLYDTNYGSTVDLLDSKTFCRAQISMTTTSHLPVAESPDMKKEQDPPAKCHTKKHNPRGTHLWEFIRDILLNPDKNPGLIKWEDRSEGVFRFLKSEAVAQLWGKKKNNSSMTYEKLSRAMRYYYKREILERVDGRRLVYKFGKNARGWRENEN
# Outline: as §1
# SPI1 = SPI1 (Homo sapiens, UniProt P17947 1-270); conditions: protein: recombinant; tags: N-terminal GST; dsDNA, one strand shown
# Outline: as §1
# SPIB = SPIB (Homo sapiens, UniProt Q01892 1-262); conditions: protein: recombinant; tags: N-terminal GST; dsDNA, one strand shown
# Chain of SPIB (Q01892 whole entry): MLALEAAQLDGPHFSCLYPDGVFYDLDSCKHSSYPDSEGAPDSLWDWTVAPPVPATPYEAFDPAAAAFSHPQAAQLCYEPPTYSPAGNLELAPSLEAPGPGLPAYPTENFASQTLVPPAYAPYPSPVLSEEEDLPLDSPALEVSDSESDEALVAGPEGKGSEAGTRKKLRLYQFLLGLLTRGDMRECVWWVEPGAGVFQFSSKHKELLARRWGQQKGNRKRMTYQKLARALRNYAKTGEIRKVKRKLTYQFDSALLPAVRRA
# Outline: as §1
# ELK3 = target: T6, ELK3 (Homo sapiens, UniProt P41970 1-407); conditions: protein: recombinant; tags: N-terminal GST; dsDNA, one strand shown
# T6 sequence: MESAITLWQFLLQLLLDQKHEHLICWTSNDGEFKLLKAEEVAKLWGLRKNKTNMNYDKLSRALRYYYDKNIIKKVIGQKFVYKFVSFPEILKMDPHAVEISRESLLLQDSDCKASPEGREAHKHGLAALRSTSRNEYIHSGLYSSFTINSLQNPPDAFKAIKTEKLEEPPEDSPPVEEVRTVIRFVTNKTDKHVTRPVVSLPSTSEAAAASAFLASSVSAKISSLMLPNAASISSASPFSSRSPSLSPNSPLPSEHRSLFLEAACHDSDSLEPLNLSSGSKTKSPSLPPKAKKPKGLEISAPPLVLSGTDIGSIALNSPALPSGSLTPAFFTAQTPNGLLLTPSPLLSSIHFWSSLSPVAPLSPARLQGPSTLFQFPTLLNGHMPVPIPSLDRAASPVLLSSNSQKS
# Outline: as §1
# FEV = target: T7, FEV (Homo sapiens, UniProt Q99581 1-238); conditions: protein: recombinant; tags: N-terminal GST; dsDNA, one strand shown
# T7 sequence: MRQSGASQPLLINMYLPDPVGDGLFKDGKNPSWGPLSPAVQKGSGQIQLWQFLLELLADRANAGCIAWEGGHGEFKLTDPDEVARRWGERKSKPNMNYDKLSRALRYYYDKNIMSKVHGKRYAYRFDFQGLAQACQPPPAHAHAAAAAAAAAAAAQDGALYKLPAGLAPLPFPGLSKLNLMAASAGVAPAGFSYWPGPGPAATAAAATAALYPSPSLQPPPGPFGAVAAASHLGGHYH
# Outline: as §1
# ETV5 = ETV5 (Homo sapiens, UniProt P41161 1-510); conditions: protein: recombinant; tags: N-terminal GST; dsDNA, one strand shown
# Chain of ETV5 (P41161 whole entry): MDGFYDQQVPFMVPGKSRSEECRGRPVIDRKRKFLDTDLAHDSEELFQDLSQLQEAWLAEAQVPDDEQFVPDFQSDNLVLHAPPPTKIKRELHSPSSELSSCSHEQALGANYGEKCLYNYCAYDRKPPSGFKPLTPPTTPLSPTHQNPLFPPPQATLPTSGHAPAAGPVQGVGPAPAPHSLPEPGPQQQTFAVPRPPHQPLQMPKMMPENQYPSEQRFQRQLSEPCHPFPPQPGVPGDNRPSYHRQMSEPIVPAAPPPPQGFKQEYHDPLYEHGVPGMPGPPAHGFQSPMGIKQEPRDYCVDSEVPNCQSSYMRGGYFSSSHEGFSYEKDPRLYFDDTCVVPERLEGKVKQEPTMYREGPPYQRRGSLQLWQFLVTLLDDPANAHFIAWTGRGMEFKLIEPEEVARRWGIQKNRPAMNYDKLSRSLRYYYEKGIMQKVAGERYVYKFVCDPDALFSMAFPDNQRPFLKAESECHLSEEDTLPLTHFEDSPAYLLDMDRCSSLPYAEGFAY
# Outline: as §1
# HSF1 = HSF1 (Homo sapiens, UniProt Q00613 1-529); conditions: protein: recombinant; tags: N-terminal GST; chain copies: 3; dsDNA, one strand shown
# Chain of HSF1 (Q00613 whole entry): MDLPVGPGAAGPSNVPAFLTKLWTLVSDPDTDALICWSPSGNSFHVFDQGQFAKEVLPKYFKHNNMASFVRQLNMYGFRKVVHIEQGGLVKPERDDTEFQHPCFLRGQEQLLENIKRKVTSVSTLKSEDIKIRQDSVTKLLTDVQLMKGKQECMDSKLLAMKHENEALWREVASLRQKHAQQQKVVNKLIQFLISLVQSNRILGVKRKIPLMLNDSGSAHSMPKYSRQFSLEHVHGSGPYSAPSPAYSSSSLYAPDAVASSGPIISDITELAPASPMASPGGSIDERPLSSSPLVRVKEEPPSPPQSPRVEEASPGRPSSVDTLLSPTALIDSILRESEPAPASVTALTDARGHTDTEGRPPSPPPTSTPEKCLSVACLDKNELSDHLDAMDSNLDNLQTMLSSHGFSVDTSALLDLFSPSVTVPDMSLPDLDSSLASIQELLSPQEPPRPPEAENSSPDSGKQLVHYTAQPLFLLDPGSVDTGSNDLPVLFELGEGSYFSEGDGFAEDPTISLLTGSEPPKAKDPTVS
# Outline: as §1
# SPIC = target: T8, SPIC (Homo sapiens, UniProt Q8N5J4 1-248); conditions: protein: recombinant; tags: N-terminal GST; dsDNA, one strand shown
# T8 sequence: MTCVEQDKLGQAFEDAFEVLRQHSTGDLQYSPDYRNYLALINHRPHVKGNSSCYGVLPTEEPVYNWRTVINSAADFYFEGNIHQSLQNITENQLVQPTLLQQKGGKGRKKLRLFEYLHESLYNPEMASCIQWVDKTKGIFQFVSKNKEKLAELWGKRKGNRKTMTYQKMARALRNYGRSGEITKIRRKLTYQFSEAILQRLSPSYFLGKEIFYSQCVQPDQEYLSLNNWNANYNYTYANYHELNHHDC
# Outline: as §1
# ELF4 = ELF4 (Homo sapiens, UniProt Q99607 1-663); conditions: protein: recombinant; tags: N-terminal GST; dsDNA, one strand shown
# Chain of ELF4 (Q99607 whole entry): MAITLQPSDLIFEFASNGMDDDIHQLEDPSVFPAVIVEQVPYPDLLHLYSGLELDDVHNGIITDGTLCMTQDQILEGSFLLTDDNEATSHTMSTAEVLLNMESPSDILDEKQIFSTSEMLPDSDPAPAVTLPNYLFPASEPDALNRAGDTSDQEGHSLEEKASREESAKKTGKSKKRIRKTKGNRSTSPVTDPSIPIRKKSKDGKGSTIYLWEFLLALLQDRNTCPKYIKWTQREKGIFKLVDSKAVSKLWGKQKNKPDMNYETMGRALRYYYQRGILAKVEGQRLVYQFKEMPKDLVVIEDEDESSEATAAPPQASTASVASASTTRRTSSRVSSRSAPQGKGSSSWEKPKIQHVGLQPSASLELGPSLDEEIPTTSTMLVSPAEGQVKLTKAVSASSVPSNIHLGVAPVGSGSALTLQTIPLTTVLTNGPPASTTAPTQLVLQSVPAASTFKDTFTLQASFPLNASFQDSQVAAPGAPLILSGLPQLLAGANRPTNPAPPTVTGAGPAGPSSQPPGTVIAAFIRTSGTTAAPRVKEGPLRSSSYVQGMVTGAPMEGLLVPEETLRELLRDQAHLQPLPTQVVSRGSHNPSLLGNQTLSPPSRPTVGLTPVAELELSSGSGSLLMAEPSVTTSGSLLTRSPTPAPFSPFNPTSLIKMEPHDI
# Outline: as §1
# ELK4 = target: T9, ELK4 (Homo sapiens, UniProt P28324-2 1-405); conditions: protein: recombinant; tags: N-terminal GST; dsDNA, one strand shown
# T9 sequence: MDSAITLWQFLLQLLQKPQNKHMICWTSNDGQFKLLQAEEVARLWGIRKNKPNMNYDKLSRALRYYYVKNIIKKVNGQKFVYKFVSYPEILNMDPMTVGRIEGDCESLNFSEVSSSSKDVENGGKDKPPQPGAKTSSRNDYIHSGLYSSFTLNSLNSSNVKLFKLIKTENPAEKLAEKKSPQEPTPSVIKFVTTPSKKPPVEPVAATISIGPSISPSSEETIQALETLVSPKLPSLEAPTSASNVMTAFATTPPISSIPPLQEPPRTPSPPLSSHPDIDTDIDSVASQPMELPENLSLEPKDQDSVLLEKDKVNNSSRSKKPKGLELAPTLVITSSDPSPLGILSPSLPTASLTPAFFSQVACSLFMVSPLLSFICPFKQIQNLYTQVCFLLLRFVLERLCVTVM
# Outline: as §1
# ETV2 = target: T10, ETV2 (Homo sapiens, UniProt O00321 1-342); conditions: protein: recombinant; tags: N-terminal GST; dsDNA, one strand shown
# T10 sequence: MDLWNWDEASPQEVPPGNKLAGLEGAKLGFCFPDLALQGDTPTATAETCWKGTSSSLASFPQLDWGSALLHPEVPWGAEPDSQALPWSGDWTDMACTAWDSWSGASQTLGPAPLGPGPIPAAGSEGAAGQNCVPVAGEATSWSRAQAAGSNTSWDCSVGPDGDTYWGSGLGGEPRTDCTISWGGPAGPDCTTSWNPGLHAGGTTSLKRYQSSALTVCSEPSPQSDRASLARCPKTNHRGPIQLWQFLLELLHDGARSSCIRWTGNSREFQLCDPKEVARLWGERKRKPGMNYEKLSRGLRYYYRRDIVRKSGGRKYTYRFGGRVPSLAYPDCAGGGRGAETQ
# Outline: as §1
# ELF3 = target: T11, ELF3 (Homo sapiens, UniProt P78545 1-371); conditions: protein: recombinant; tags: N-terminal GST; dsDNA, one strand shown
# T11 sequence: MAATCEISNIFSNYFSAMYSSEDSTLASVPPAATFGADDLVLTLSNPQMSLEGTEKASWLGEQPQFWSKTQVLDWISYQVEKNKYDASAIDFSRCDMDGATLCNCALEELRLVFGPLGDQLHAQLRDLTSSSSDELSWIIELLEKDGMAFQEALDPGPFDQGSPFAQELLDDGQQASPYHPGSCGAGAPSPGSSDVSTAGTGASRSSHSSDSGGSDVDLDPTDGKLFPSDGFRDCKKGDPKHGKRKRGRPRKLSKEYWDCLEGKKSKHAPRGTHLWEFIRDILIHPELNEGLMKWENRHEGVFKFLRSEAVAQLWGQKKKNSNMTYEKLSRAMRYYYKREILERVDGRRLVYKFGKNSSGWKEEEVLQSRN
# Outline: as §1
# CRX = CRX (Homo sapiens, UniProt O43186 1-299); conditions: protein: recombinant; tags: N-terminal GST; dsDNA, one strand shown
# Chain of CRX (O43186 whole entry): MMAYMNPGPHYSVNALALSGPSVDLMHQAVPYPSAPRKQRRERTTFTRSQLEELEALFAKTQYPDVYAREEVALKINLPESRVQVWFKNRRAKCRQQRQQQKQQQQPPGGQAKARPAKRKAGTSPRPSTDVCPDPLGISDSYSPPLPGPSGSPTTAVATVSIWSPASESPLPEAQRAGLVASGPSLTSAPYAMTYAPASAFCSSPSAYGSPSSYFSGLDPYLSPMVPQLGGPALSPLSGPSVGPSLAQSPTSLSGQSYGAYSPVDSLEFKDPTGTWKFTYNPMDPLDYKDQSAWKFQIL
# Outline: as §1
# ETV1 = ETV1 (Homo sapiens, UniProt P50549 1-477); conditions: protein: recombinant; tags: N-terminal GST; dsDNA, one strand shown
# Chain of ETV1 (P50549 whole entry): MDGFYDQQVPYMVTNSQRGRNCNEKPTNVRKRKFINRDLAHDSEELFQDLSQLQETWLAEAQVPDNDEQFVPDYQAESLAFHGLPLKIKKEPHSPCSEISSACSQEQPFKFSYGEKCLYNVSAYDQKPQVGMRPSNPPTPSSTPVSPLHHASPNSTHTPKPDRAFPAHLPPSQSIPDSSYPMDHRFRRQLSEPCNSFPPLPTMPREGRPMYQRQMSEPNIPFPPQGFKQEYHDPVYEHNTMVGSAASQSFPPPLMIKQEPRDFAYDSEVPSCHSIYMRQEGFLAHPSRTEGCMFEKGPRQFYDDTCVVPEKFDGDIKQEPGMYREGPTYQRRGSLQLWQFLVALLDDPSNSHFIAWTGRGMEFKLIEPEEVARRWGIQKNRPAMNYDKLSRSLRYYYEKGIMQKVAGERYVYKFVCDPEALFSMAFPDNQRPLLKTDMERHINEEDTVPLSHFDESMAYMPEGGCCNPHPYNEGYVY
# Outline: as §1
sequence,measurement,setting,value
CAACTT,binding signal,FLI1,"1.62 fold enrichment (6-mer frequency, TF over GST control)"
same,binding signal,ELK1,"1.62 fold enrichment (6-mer frequency, TF over GST control)"
same,binding signal,GABPA,"1.53 fold enrichment (6-mer frequency, TF over GST control)"
same,binding signal,ERG,"1.68 fold enrichment (6-mer frequency, TF over GST control)"
same,binding signal,ELF1,"1.55 fold enrichment (6-mer frequency, TF over GST control)"
same,binding signal,EHF,"1.54 fold enrichment (6-mer frequency, TF over GST control)"
same,binding signal,SPI1,"1.69 fold enrichment (6-mer frequency, TF over GST control)"
same,binding signal,SPIB,"1.68 fold enrichment (6-mer frequency, TF over GST control)"
same,binding signal,ELK3,"1.59 fold enrichment (6-mer frequency, TF over GST control)"
same,binding signal,FEV,"1.78 fold enrichment (6-mer frequency, TF over GST control)"
same,binding signal,ETV5,"1.58 fold enrichment (6-mer frequency, TF over GST control)"
same,binding signal,HSF1,"1.22 fold enrichment (6-mer frequency, TF over GST control)"
same,binding signal,SPIC,"1.77 fold enrichment (6-mer frequency, TF over GST control)"
same,binding signal,ELF4,"1.57 fold enrichment (6-mer frequency, TF over GST control)"
same,binding signal,ELK4,"1.65 fold enrichment (6-mer frequency, TF over GST control)"
same,binding signal,ETV2,"1.4 fold enrichment (6-mer frequency, TF over GST control)"
same,binding signal,ELF3,"1.61 fold enrichment (6-mer frequency, TF over GST control)"
same,binding signal,CRX,"1.25 fold enrichment (6-mer frequency, TF over GST control)"
same,binding signal,ETV1,"1.54 fold enrichment (6-mer frequency, TF over GST control)"
